{"source": "PubChem BioAssay (EPA / NIEHS)", "note": "Calls of active or inactive are those of the source. How the source made its calls: active means hit-call score of the fitted dose curve at least 0.9, where 1 is the maximum; inactive means score below 0.9."}
{"target": "Transcription factor Sp1 (Homo sapiens) (UniProt P08047)", "sequence (P08047 whole entry, looked up)": "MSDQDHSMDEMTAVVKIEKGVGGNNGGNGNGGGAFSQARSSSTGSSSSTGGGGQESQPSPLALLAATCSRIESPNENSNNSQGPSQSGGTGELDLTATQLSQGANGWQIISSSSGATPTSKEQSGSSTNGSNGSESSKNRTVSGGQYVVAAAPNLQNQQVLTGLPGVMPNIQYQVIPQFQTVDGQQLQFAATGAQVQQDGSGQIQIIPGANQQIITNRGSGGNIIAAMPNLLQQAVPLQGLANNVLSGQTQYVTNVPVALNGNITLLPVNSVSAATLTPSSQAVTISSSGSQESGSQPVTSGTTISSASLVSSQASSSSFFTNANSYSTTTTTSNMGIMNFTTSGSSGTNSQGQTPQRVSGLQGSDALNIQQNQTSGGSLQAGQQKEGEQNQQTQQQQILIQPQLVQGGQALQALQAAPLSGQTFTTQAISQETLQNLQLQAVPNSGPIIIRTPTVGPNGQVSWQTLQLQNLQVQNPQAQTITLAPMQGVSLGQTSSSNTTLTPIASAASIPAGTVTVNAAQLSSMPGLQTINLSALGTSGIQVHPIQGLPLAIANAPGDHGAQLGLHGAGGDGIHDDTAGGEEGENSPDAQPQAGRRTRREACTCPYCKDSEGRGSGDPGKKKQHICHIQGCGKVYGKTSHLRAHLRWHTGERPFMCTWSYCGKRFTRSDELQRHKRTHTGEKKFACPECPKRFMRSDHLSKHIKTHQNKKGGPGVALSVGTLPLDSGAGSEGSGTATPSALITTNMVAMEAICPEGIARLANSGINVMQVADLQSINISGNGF", "assay": "ATG_Sp1_CIS: Attagene CIS-FACTORIAL HepG2 Assay for human Specificity Protein 1 (Sp1) (AID 2282961)", "conditions": "HepG2 Sp1 cis-reporter transcription, actives raise or lower the signal", "method": "ATG_CIS is a cell-based, multiplexed-readout assay that uses HepG2, a human liver cell line, with measurements taken at 24 hours after chemical dosing in a 24-well plate.ATG_Sp1_CIS is one of 52 assay component(s) measured or calculated from the ATG_CIS assay. It is designed to make measurements of mRNA induction, a form of inducible reporter, as detected with fluorescence intensity signals by Reverse transcription polymerase chain reaction (RT-PCR) and Capillary electrophoresis technology.Data from the assay component ATG_Sp1_CIS was analyzed into 1 assay endpoint. This assay endpoint, ATG_Sp1_CIS, was analyzed with bidirectional fitting relative to DMSO as the negative control and baseline of activity. Using a type of inducible reporter, measures of mRNA for gain or loss-of-signal activity can be used to understand the reporter gene at the transcription factor-level as they relate to the gene SP1. Furthermore, this assay endpoint can be referred to as a primary readout, because this assay has produced multiple assay endpoints where this one serves a reporter gene function. To generalize the intended target to other relatable targets, this assay endpoint is annotated to the dna binding intended target family, where the subfamily is zinc finger.\nHuman liver HepG2 cells are transiently transfected with multiple reporter transcription units (MRTUs) in 6-well plates using FuGene 6 reagent (Roche; 3 ml FuGene/1 mg DNA). The MRTU constructs are regulated by a cis-regulating element (promoter). […] A major difference between the CIS and TRANS system is that in CIS activities of endogenous TFs are measured, whereas the TRANS assay evaluates changes in activities of exogenous, chimeric NR-Gal4 proteins. […] At the end of 24 hour incubation, total RNA was isolated using TriZol reagent (Invitrogen). The isolated RNA is then reverse-transcribed using oligo(dT) primer and Mo-MLV reverse transcriptase (Invitrogen) with DNAse I (Ambion) treatment for 30 min. The one-tenth of the produced cDNA was amplified by PCR using Taq DNA polymerase (Invitrogen) and two reporter sequence-specific primers. The PCR products were fluorescently labeled by primer extension with 6-arboxyfluorescein (6-FAM) 5'-labeled reporter sequence-specific primer (2 min at 95 C, 20 s at 68 C and 10 min at 72 C) and these products were digested with 5U of HpaI (New England Biolabs) for 2h at 37 C. The fragments were purified using Qiaquick PCR columns (Qiagen), analyzed on an ABI 3130xL genetic analyzer (Applied Biosystems) with peak positions identified by using a set of X-rhodamine (ROX)-labeled MapMarker1000 molecular weight standards (BioVentures). The raw capillary electrophoresis data was processed using Attagraph software (Attagene)."}
{"smiles": "CCCCCCCC/C=C\\CCCCCCCC(=O)OCC(O)CO", "note": "(stereo not given)", "outcome": "inactive"}
{"smiles": "CCOC(=O)C1CC(=O)C(=C(O)C2CC2)C(=O)C1", "note": "(stereo not given)", "outcome": "inactive"}
{"smiles": "CSc1ccc(Cl)cc1", "outcome": "inactive"}
{"smiles": "COCCOCCC[Si](C)(O[Si](C)(C)C)O[Si](C)(C)C", "AC50": "9.13 µM (active)"}
{"smiles": "CCOCN(C(=O)CS(=O)(=O)O)c1c(C)cccc1CC", "outcome": "inactive"}
{"smiles": "CC(C)(C)c1cc(CCC(=O)NCCCCCCNC(=O)CCc2cc(C(C)(C)C)c(O)c(C(C)(C)C)c2)cc(C(C)(C)C)c1O", "outcome": "inactive"}
{"smiles": "CCOCOCC", "outcome": "inactive"}
{"smiles": "CCC/C=C/CO", "outcome": "inactive"}
{"smiles": "CC(O)C#CC(C)O", "note": "(stereo not given)", "AC50": "73.1 µM (active)"}
{"smiles": "C=CC(=O)OCC(F)(F)C(F)(F)C(F)(F)COC(=O)C=C", "AC50": "26.4 µM (active)"}
{"smiles": "OCCC(O)CO", "note": "(stereo not given)", "outcome": "inactive"}
{"smiles": "C[Si](Cl)(Cl)CCC(F)(F)C(F)(F)C(F)(F)C(F)(F)C(F)(F)C(F)(F)F", "outcome": "inactive"}
{"smiles": "CN(C(=O)C(F)(F)C(F)(F)C(F)(F)F)[Si](C)(C)C", "outcome": "inactive"}
{"smiles": "NCC(F)(F)C(F)(F)C(F)(F)C(F)(F)C(F)(F)C(F)(F)F", "outcome": "inactive"}
{"smiles": "O=C1OC(=O)c2ccc3c4c(ccc1c24)C(=O)OC3=O", "outcome": "inactive"}
{"smiles": "OCCCc1cccnc1", "outcome": "inactive"}
{"smiles": "Cc1cc(=O)[nH]c(C(C)C)n1", "outcome": "inactive"}
{"smiles": "Cc1cc(O)c(C(C)(C)C)cc1C(C)(C)C", "AC50": "11.1 µM (active)"}
{"smiles": "CCCCCCCCCCCCCC[P+](CCCC)(CCCC)CCCC", "AC50": "0.969 µM (active)"}
{"smiles": "CC(=O)CCC(C)C", "outcome": "inactive"}
{"smiles": "C=CC(=O)OCCC(F)(F)C(F)(F)C(F)(F)C(F)(F)F", "outcome": "inactive"}
{"smiles": "OCC(O)CC(F)(F)C(F)(F)C(F)(F)C(F)(F)C(F)(F)C(F)(F)C(F)(F)C(F)(F)F", "note": "(stereo not given)", "outcome": "inactive"}
{"smiles": "O=S(=O)(Cl)C(F)(F)C(F)(F)C(F)(F)C(F)(F)C(F)(F)C(F)(F)C(F)(F)C(F)(F)F", "outcome": "inactive"}
{"smiles": "O=C(c1ccccc1)c1ccc(Cl)cc1", "outcome": "inactive"}
{"smiles": "CC1=CCC(=O)O1", "outcome": "inactive"}
{"smiles": "CC(C)CC=C(C=O)c1ccccc1", "outcome": "inactive"}
{"smiles": "OC(O)C(F)(F)C(F)(F)F", "outcome": "inactive"}
{"smiles": "O=S(=O)(O)c1ccc(Cl)cc1", "outcome": "inactive"}
{"smiles": "CO[Si](C)(CCC(F)(F)C(F)(F)C(F)(F)C(F)(F)C(F)(F)C(F)(F)F)OC", "outcome": "inactive"}
{"smiles": "COCCC(=O)OC", "outcome": "inactive"}
{"smiles": "Cc1cnccn1", "outcome": "inactive"}
{"smiles": "C#CC(O)CCC", "note": "(stereo not given)", "outcome": "inactive"}
{"smiles": "COC(F)(C(F)F)C(F)(F)F", "note": "(stereo not given)", "outcome": "inactive"}
{"smiles": "Cc1ccc(O)c(-n2nc3ccccc3n2)c1", "outcome": "inactive"}
{"smiles": "C=C(C)C(=O)OCC(F)(F)C(F)(F)C(F)(F)C(F)F", "outcome": "inactive"}
{"smiles": "CCCCCCCCCCCCCCCCC", "outcome": "inactive"}
{"smiles": "CCN(CCO)S(=O)(=O)C(F)(F)C(F)(F)C(F)(F)C(F)(F)C(F)(F)C(F)(F)C(F)(F)C(F)(F)F", "outcome": "inactive"}
{"smiles": "Brc1nc2ccccc2s1", "outcome": "inactive"}
{"smiles": "Oc1ccc2c(c1)CCC2", "outcome": "inactive"}
{"smiles": "CC(C)OC(=O)COc1ccc(Cl)cc1Cl", "outcome": "inactive"}
